Results published in PubChem BioAssay (EPA / NIEHS).
Inconclusive results are not listed. The source made the active and inactive calls. The calls were made as follows, unless noted: active = hit-call score of the fitted dose curve at least 0.9, where 1 is the maximum; inactive = score below 0.9.

Columns and labels:
[1] = target: Oxysterols receptor LXR-alpha (Homo sapiens) (UniProt Q13133); test: ATG_LXRa_TRANS: Attagene TRANS-FACTORIAL HepG2 Assay for human Liver X Receptor alpha (LXRa) (AID 2282980; active = hit-call score of the fitted dose curve at least 0.9, where 1 is the maximum); conditions: HepG2 Attagene TRANS reporter, LXRa transactivation
Procedure, shortened: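 Transient HepG2 transfectants, 24 h dosing, RT-PCR/CE mRNA reporter quantitation; gain-of-signal vs DMSO.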

[2] = target: Oxysterols receptor LXR-beta (Homo sapiens) (UniProt P55055); test: ATG_LXRb_TRANS: Attagene TRANS-FACTORIAL HepG2 Assay for human Liver X Receptor beta (LXRb) (AID 2282981; active = hit-call score of the fitted dose curve at least 0.9, where 1 is the maximum); conditions: HepG2 Attagene TRANS GAL4-LXRb reporter, mRNA
Procedure, shortened: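 Gain-of-signal mRNA reporter endpoint, DMSO as negative control. Transiently transfected HepG2 cells carrying the NR-Gal4 chimera and GAL4-UAS reporter units were treated 24 h; transcripts quantified by RT-PCR and capillary electrophoresis fluorescence.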

[3] = target: Hepatocyte nuclear factor 4-alpha (Homo sapiens) (UniProt P41235); test: ATG_HNF4a_TRANS: Attagene TRANS-FACTORIAL HepG2 Assay for human Hepatocyte Nuclear Factor 4 alpha (HNF4a) (AID 2282982; active = hit-call score of the fitted dose curve at least 0.9, where 1 is the maximum); conditions: HepG2 HNF4a transactivation reporter, mRNA readout
Procedure, shortened: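 Gain-of-signal mRNA induction, relative to DMSO vehicle, was read after 24 h compound treatment of HepG2 cells bearing transfected GAL4-UAS reporters. Detection used RT-PCR, 6-FAM primer extension and capillary electrophoresis.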

[4] = target: Transcriptional activator Myb (Homo sapiens) (UniProt P10242); test: ATG_Myb_CIS: Attagene CIS-FACTORIAL HepG2 Assay for human Myeloblastosis (Myb) Proto-Oncogene Transcription Factor (AID 2282986); conditions: HepG2 Attagene CIS-FACTORIAL Myb reporter transcription; actives raise or lower the signal
Procedure, shortened: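 HepG2 cells were transiently transfected with cis-regulated multiple reporter transcription units reflecting endogenous Myb activity, then exposed to compound for 24 hours. Reporter mRNA was measured by RT-PCR with capillary electrophoresis; bidirectional fitting versus DMSO baseline.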

[5] = target: Nuclear respiratory factor 1 (Homo sapiens) (UniProt Q16656); test: ATG_NRF1_CIS: Attagene CIS-FACTORIAL HepG2 Assay for human Nuclear Respiratory Factor 1 (NRF1) Orphan Gene (AID 2282987); conditions: HepG2 NRF1 cis-element reporter, Attagene multiplex; actives raise or lower the signal
Procedure, shortened: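 HepG2 cells transiently transfected with multiple reporter transcription units under cis-regulatory promoter control, so endogenous transcription-factor activity is read. After 24 h compound exposure, reporter mRNA quantified by RT-PCR, fluorescent labelling, HpaI digestion and capillary electrophoresis; bidirectional fitting versus DMSO.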

[6] = ATG_NFI_CIS: Attagene CIS-FACTORIAL HepG2 Assay for human Nuclear Factor I (NFI) (AID 2282989); conditions: HepG2 cis-regulatory reporter, NFI response element transcription; actives raise or lower the signal
Procedure, shortened: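 After transient transfection of HepG2 with cis-promoter reporter constructs and 24 h dosing, RNA is reverse-transcribed, amplified, 6-FAM end-labelled and HpaI-digested before capillary analysis. Bidirectional curve fitting against DMSO.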

[7] = target: Myc proto-oncogene protein (Homo sapiens) (UniProt P01106); test: ATG_Myc_CIS: Attagene CIS-FACTORIAL HepG2 Assay for human Myelocytomatosis (Myc) Proto-Oncogene Transcription Factor (AID 2282990); conditions: HepG2, Attagene cis-reporter transcription factor activity; actives raise or lower the signal
Procedure, shortened: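 Transiently transfected HepG2 cells bearing cis-promoter reporter units for endogenous transcription factors; 24 h exposure. Reporter mRNA measured by RT-PCR, 6-FAM primer extension, HpaI cut and capillary electrophoresis; bidirectional fit relative to DMSO.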

[8] = ATG_NF_kB_CIS: Attagene CIS-FACTORIAL HepG2 Assay for human Nuclear Factor Kappa B (NF-kB) (AID 2282991); conditions: HepG2 Attagene cis-factorial NF-kB reporter mRNA; actives raise or lower the signal
Procedure, shortened: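 HepG2 cells transiently transfected with multiplexed cis-element reporter units measuring endogenous transcription factor activity; reporter mRNA read 24 h after dosing by RT-PCR, fluorescent labelling, HpaI digestion and capillary electrophoresis. Bidirectional fit against DMSO baseline.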

[9] = ATG_NRF2_ARE_CIS: Attagene CIS-FACTORIAL HepG2 Assay for human Nuclear Factor Erythroid 2 Related Factor 2 (NFR2) response to Antioxidant Response Elements (ARE) (AID 2282992); conditions: HepG2 Attagene ARE/NRF2 reporter, transcription factor activity; actives raise or lower the signal
Procedure, shortened: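 Transient MRTU transfection of HepG2; 24 h compound exposure; TriZol RNA, RT with oligo(dT), PCR, 6-FAM primer extension, HpaI cut, CE. Bidirectional fit vs DMSO.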

[10] = ATG_Oct_MLP_CIS: Attagene CIS-FACTORIAL HepG2 Assay for human Octamer-Binding Transcription Factor (Oct) (AID 2282993); conditions: HepG2 Attagene cis-factorial Oct reporter, mRNA; actives raise or lower the signal
Procedure, shortened: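 Cells of the HepG2 line express promoter-controlled reporter sequences whose mRNA levels, after 24 h treatment, are measured by RT-PCR and capillary electrophoresis. Increases and decreases are scored relative to DMSO.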

[11] = target: Cellular tumor antigen p53 (Homo sapiens) (UniProt P04637); test: ATG_p53_CIS: Attagene CIS-FACTORIAL HepG2 Assay for human p53 Transcription Factor (AID 2282994); conditions: HepG2 p53 cis-element reporter, Attagene mRNA; actives raise or lower the signal
Procedure, shortened: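 HepG2, transient MRTU transfection (cis promoter elements, endogenous TFs); 24 h dosing; RNA isolation, RT-PCR, 6-FAM primer extension, HpaI digest, CE fluorescence; bidirectional fit vs DMSO.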

[12] = ATG_M_32_TRANS: Attagene TRANS-FACTORIAL HepG2 Assay for M32 Transcription Factor (Internal Marker) (AID 2282984; active = hit-call score of the fitted dose curve at least 0.9, where 1 is the maximum;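 also: transcript level of a background control reporter unit measured by RT-PCR and capillary electrophoresis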); conditions: HepG2 Attagene TRANS M32 internal marker reporter
Procedure, shortened: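 Capillary electrophoresis of 6-FAM-labelled reporter fragments gives the signal; data fitted for gain over DMSO negative control. Source: HepG2 cells bearing transient multiple reporter transcription units, 24 h exposure.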

[13] = target: Nuclear receptor subfamily 4 group A member 2 (Homo sapiens) (UniProt P43354); test: ATG_NURR1_TRANS: Attagene TRANS-FACTORIAL HepG2 Assay for human Nuclear Receptor Related Protein 1 (NURR1) (AID 2282985; active = hit-call score of the fitted dose curve at least 0.9, where 1 is the maximum); conditions: HepG2 Attagene TRANS reporter, mRNA readout
Procedure, shortened: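 HepG2 / transient MRTU transfection / 24 h compound exposure / RT-PCR + CE fluorescence of reporter mRNA / gain-of-signal vs DMSO.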

[14] = ATG_M_06_TRANS: Attagene TRANS-FACTORIAL HepG2 Assay for M06 Transcription Factor (Internal Marker) (AID 2282983; active = hit-call score of the fitted dose curve at least 0.9, where 1 is the maximum); conditions: HepG2 Attagene TRANS M06 internal marker reporter
Procedure, shortened: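 Measured by capillary electrophoresis of fluorescently labelled RT-PCR products, this endpoint reflects reporter mRNA in HepG2 cells harbouring exogenous NR-GAL4 reporter constructs after 24 h exposure, with DMSO as baseline.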

[15] = BSK_3C_TissueFactor: BioMAP Diversity Plus: 3C Assay for Tissue Factor Biomarker Activity (AID 2282997); conditions: BioMAP 3C HUVEC, tissue factor biomarker readout; actives raise or lower the signal
Procedure, shortened: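 Values derive from bidirectional curve fitting against DMSO of Tissue Factor ELISA signals, taken 24 h after dosing primary human umbilical vein endothelial cells.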

[16] = BSK_3C_uPAR: BioMAP Diversity Plus: 3C Assay for Urokinase-type plasminogen activator receptor (uPAR) Biomarker Activity (AID 2282998); conditions: BioMAP 3C HUVEC, uPAR biomarker ELISA; actives raise or lower the signal
Procedure, shortened: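 Endothelial primary cells of human umbilical vein origin received test chemical; 24 h later uPAR was assayed by ELISA. Fitting was bidirectional, DMSO as negative control.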

[17] = BSK_3C_VCAM1: BioMAP Diversity Plus: 3C Assay for Vascular cell adhesion molecule 1 (VCAM1) Biomarker Activity (AID 2282999); conditions: BioMAP 3C HUVEC, VCAM1 ELISA, cytokine-stimulated; actives raise or lower the signal
Procedure, shortened: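 Human umbilical vein endothelial cells (3C system), biomarker read by ELISA 24 h after dosing; bidirectional fit against DMSO baseline. Cytotoxicity tracked by SRB total-protein staining in parallel cultures at biomarker time.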

Measured: outcome

Chain of Oxysterols receptor LXR-alpha (Homo sapiens) (Q13133 whole entry, looked up): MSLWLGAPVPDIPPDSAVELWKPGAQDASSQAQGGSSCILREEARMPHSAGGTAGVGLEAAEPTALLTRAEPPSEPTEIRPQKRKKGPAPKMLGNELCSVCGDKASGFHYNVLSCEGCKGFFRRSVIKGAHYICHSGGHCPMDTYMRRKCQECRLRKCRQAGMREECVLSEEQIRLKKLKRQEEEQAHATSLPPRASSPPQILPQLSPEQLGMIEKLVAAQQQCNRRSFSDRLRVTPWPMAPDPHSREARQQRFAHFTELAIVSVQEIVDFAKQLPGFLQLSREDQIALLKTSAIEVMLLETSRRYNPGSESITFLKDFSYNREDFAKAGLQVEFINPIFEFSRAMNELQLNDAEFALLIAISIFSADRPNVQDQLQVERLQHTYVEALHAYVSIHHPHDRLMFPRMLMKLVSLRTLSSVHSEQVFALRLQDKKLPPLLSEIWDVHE
Chain of Nuclear receptor subfamily 4 group A member 2 (Homo sapiens) (P43354 whole entry, looked up): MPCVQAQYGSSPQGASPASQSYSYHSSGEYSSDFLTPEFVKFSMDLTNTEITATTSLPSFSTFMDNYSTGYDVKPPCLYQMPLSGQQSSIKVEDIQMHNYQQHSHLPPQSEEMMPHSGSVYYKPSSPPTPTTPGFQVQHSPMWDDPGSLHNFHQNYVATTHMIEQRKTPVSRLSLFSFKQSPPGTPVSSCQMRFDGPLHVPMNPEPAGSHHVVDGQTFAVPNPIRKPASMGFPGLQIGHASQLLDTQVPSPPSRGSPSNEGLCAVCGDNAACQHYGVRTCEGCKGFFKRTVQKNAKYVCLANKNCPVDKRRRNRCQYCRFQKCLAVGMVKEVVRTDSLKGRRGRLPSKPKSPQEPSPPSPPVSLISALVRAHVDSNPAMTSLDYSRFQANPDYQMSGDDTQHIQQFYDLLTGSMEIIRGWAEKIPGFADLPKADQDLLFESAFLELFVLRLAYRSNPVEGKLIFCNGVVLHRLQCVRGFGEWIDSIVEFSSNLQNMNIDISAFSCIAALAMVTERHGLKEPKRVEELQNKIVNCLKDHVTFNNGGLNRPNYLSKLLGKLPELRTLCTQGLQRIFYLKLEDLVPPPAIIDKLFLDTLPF
Chain of Myc proto-oncogene protein (Homo sapiens) (P01106 whole entry, looked up): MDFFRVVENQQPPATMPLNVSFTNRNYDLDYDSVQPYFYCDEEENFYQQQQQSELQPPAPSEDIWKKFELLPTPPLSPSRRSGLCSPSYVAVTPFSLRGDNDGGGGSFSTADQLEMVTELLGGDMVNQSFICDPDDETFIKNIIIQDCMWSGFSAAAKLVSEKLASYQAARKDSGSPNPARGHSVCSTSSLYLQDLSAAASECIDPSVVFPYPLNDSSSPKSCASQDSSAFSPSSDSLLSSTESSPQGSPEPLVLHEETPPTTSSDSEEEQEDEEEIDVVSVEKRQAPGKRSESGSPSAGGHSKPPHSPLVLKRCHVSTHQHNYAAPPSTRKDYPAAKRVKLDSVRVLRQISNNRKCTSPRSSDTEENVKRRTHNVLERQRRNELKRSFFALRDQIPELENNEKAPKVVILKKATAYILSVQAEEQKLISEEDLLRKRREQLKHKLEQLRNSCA
Chain of Nuclear respiratory factor 1 (Homo sapiens) (Q16656 whole entry, looked up): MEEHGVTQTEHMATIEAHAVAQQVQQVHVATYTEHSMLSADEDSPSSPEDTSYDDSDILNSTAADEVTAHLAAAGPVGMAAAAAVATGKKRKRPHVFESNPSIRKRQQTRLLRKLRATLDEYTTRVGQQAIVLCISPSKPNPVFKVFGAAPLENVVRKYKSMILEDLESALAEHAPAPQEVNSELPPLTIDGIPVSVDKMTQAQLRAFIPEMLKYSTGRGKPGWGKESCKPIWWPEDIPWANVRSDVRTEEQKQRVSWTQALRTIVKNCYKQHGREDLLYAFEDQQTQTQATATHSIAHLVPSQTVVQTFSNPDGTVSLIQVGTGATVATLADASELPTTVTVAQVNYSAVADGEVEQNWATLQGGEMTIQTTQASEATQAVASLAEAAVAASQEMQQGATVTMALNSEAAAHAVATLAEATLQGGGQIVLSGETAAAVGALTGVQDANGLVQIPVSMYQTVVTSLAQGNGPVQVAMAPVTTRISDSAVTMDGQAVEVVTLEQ
Chain of Oxysterols receptor LXR-beta (Homo sapiens) (P55055 whole entry, looked up, the tested form may be a part): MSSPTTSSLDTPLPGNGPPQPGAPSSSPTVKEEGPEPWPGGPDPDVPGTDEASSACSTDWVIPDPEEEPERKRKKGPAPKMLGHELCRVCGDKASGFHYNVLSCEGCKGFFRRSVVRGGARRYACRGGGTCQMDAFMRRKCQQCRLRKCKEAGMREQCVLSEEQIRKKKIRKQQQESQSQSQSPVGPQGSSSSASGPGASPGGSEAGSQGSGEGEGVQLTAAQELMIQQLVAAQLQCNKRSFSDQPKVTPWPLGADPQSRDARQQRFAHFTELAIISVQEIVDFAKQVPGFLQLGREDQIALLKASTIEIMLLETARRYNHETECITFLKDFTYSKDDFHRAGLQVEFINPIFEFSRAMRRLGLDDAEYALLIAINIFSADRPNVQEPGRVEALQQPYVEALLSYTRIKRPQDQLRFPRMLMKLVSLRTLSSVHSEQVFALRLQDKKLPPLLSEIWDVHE
Chain of Transcriptional activator Myb (Homo sapiens) (P10242 whole entry, looked up): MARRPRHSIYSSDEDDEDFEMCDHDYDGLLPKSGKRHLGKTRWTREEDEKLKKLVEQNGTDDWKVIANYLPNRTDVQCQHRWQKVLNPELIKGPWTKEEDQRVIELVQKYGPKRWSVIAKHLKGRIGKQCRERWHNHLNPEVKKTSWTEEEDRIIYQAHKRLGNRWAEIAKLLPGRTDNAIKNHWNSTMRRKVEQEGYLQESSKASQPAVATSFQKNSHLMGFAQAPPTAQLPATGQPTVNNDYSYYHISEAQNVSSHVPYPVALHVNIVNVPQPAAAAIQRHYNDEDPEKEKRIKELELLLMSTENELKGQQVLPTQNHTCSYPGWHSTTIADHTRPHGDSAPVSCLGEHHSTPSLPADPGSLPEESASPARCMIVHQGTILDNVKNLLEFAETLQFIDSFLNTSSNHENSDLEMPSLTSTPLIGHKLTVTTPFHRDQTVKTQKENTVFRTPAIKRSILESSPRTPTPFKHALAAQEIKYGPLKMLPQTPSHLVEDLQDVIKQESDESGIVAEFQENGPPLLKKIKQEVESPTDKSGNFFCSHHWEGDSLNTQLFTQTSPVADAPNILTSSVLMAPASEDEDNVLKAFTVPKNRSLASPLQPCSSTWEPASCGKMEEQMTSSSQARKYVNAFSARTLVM
Chain of Hepatocyte nuclear factor 4-alpha (Homo sapiens) (P41235 whole entry, looked up, the tested form may be a part): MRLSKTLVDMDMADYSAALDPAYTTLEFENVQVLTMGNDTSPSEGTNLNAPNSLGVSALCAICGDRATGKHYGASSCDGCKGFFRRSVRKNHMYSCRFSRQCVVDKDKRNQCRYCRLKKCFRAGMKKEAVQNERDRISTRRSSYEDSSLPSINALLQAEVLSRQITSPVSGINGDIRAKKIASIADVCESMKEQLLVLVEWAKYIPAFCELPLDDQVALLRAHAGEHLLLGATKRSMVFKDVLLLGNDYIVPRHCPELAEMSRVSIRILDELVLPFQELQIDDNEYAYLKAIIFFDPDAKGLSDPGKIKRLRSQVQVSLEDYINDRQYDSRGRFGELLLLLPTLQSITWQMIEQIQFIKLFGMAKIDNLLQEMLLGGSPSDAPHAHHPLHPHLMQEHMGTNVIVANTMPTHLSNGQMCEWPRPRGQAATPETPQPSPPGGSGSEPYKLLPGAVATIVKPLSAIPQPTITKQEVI
Chain of Cellular tumor antigen p53 (Homo sapiens) (P04637 whole entry, looked up): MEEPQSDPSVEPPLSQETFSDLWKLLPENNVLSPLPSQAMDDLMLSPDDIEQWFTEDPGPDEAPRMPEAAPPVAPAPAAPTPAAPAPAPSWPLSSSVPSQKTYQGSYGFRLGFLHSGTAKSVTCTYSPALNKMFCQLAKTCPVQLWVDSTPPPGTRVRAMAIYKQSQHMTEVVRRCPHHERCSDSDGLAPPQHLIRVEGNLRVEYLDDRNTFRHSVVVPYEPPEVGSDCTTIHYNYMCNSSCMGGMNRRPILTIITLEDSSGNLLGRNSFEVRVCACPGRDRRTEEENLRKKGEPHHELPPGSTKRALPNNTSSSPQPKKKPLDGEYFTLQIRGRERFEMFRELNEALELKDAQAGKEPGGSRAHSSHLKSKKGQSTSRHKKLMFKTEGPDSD

CCCCOCC(C)OCC(C)O (stereo unspecified)
not listed: [11] | [12] | [13] | [14] | [15] | [16] | [17]
inactive: all other assays above

CCCCCCCCCCOC(=O)c1ccccc1C(=O)OCCCCCCCC
inactive: [1] | [3] | [5] | [6] | [7] | [8] | [9] | [10] | [11]

C=CC(=O)OCCCCCC
not listed: [3] | [7] | [8] | [14] | [15] | [16] | [17]
inactive: all other assays above

CC(=O)Nc1cc(S(=O)(=O)O)cc2cc(S(=O)(=O)O)c(N=Nc3ccccc3)c(O)c12
not listed: [3] | [4] | [12] | [13] | [15] | [16] | [17]
inactive: all other assays above

CCCCCCCCCCCCCC(=O)OCC
not listed: [3] | [8] | [15] | [16] | [17]
inactive: all other assays above

CCNC(=S)NCC
not listed: [3] | [15] | [16] | [17]
inactive: all other assays above

CCCC1CCOC(C)S1 (stereo unspecified)
inactive: [1] | [4] | [5] | [6] | [7] | [8] | [9]

CCCCN(CCCC)CCCCCCN(CCCC)CCCC
inactive: [1] | [2] | [12] | [4] | [5] | [6] | [7] | [10] | [11]

CC(C)(C)C1CCC(O)CC1 (stereo unspecified)
inactive: [1] | [2] | [14] | [4] | [5] | [6] | [7] | [8] | [10]

OCCN1CCOCC1
not listed: [4] | [11] | [12]
inactive: all other assays above

CN(C)C
inactive: [1] | [2] | [12] | [4] | [5] | [6] | [10] | [11]
